Measurements from PubChem BioAssay (EPA / NIEHS).
Records with an inconclusive call do not appear. Calls of active or inactive are those of the source. Rule for the calls, unless noted: active = hit-call score of the fitted dose curve at least 0.9, where 1 is the maximum; inactive = score below 0.9.

What was measured:
[1] = biological target: Paired box protein Pax-6 (Homo sapiens) (UniProt P26367); assay: ATG_Pax6_CIS: Attagene CIS-FACTORIAL HepG2 Assay for human Paired Box 6 (PAX6) (AID 2282956); settings: HepG2 CIS-FACTORIAL PAX6 reporter transcription, RNA readout; actives raise or lower the signal
How it was run: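 Multiplexed cis-reporter HepG2 system; 24 h treatment; reporter mRNA read by RT-PCR/CE fluorescence; bidirectional fit vs DMSO.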

[2] = ATG_PXRE_CIS: Attagene CIS-FACTORIAL HepG2 Assay for human Pregnane X Receptor Element (PXRE) (AID 2282957); settings: HepG2 Attagene CIS-FACTORIAL PXRE reporter, mRNA; actives raise or lower the signal
How it was run: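 HepG2 cells transiently transfected with cis-regulated multiple reporter transcription units; endogenous factor activity measured as reporter mRNA 24 h after dosing. RT-PCR, fluorescent primer extension, HpaI digestion, capillary electrophoresis; bidirectional fit versus DMSO baseline.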

[3] = ATG_PPRE_CIS: Attagene CIS-FACTORIAL HepG2 Assay for human Peroxisome Proliferator-activated Response Element (PPRE) (AID 2282958); settings: HepG2 PPRE cis-element reporter, Attagene transcription factor profiling; actives raise or lower the signal
How it was run: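 Transcript-level reporter induction in transfected HepG2 cells after 24 h chemical exposure, quantified by fluorescence from RT-PCR products separated by capillary electrophoresis.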

[4] = ATG_RORE_CIS: Attagene CIS-FACTORIAL HepG2 Assay for human RAR-related Orphan Receptor Element (RORE) (AID 2282959); settings: HepG2 Attagene cis-factorial RORE reporter, mRNA; actives raise or lower the signal
How it was run: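 Multiplexed reporter assay measuring mRNA induction from a cis promoter element in transiently transfected HepG2 cells after 24 h treatment. Detection via RT-PCR and capillary electrophoresis fluorescence; DMSO serves as baseline.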

[5] = ATG_Sox_CIS: Attagene CIS-FACTORIAL HepG2 Assay for human SRY-box transcription factor (SOX) (AID 2282960); settings: HepG2 Attagene cis-factorial SOX reporter, mRNA; actives raise or lower the signal
How it was run: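 Cells were transfected with reporter constructs under cis-regulatory promoters, then exposed to chemicals for 24 h. Reporter transcripts were quantified by fluorescence after RT-PCR and capillary electrophoresis; activity was fitted in both directions against DMSO.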

[6] = biological target: Transcription factor Sp1 (Homo sapiens) (UniProt P08047); assay: ATG_Sp1_CIS: Attagene CIS-FACTORIAL HepG2 Assay for human Specificity Protein 1 (Sp1) (AID 2282961); settings: HepG2 Sp1 cis-reporter transcription, actives raise or lower the signal
How it was run: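 Measures mRNA induction of an Sp1-linked reporter in HepG2 cells 24 h post-dosing. Multiplexed reporters read by RT-PCR and capillary electrophoresis; DMSO serves as negative control and baseline.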

[7] = ATG_SREBP_CIS: Attagene CIS-FACTORIAL HepG2 Assay for human Sterol Regulatory Element Binding (SREBP) (AID 2282962); settings: HepG2 Attagene cis-factorial SREBP reporter, mRNA; actives raise or lower the signal
How it was run: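 mRNA induction of transfected cis-promoter reporters in HepG2 cells, 24 h post-dose. Detection: RT-PCR with 6-FAM-labelled products, HpaI digest, capillary electrophoresis. DMSO served as negative control and baseline.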

[8] = biological target: Signal transducer and activator of transcription 3 (Homo sapiens) (UniProt P40763); assay: ATG_STAT3_CIS: Attagene CIS-FACTORIAL HepG2 Assay for human Signal Transducer and Activator of Transcription 3 (STAT3) (AID 2282963); settings: HepG2, Attagene cis-factorial STAT3 reporter transcription; actives raise or lower the signal
How it was run: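 Values derive from bidirectional fits relative to DMSO of reporter mRNA levels, measured by RT-PCR with capillary electrophoresis, in HepG2 cells carrying transiently transfected cis-regulated reporter units and exposed 24 h.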

[9] = ATG_TA_CIS: Attagene CIS-FACTORIAL HepG2 Assay for human TA Basal Promoter (AID 2282964); settings: HepG2 Attagene CIS-factorial TA basal promoter reporter; actives raise or lower the signal
How it was run: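 HepG2 cells transiently transfected with multiplexed cis-promoter reporter units, dosed 24 h. Reporter mRNA measured by RT-PCR, 6-FAM labelling, HpaI digestion and capillary electrophoresis; bidirectional fit versus DMSO baseline, serving as background control.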

[10] = ATG_TCF_b_cat_CIS: Attagene CIS-FACTORIAL HepG2 Assay for human T-Cell-Factor with beta-catenin (TCF/b-cat) (AID 2282965); settings: HepG2 TCF/beta-catenin cis-reporter transcription, actives raise or lower the signal
How it was run: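 HepG2, transient MRTU transfection, cis-element-driven reporters (endogenous TFs). 24 h compound exposure. Readout: reporter mRNA by RT-PCR + 6-FAM primer extension, HpaI digest, capillary electrophoresis. Gain/loss fit vs DMSO baseline.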

[11] = ATG_TAL_CIS: Attagene CIS-FACTORIAL HepG2 Assay for human TAL Basal Promoter (AID 2282966); settings: HepG2 Attagene cis-factorial TAL promoter reporter; actives raise or lower the signal;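 note: background control endpoint measuring basal TAL promoter reporter mRNA not a specific factor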
How it was run: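 HepG2 cells were transiently transfected with promoter-driven multiplexed reporter units and dosed for 24 h. Reporter mRNA was measured by RT-PCR with capillary electrophoresis fluorescence; bidirectional fits used DMSO as baseline, serving as a background control.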

[12] = ATG_TGFb_CIS: Attagene CIS-FACTORIAL HepG2 Assay for human Transforming Growth Factor (TGF) (AID 2282967); settings: HepG2 Attagene CIS TGFb reporter, mRNA transcription; actives raise or lower the signal
How it was run: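 HepG2 cells transiently transfected with cis-promoter-driven multiplexed reporter units; 24 h compound exposure. Reporter mRNA measured by RT-PCR, 6-FAM labeling, HpaI digestion and capillary electrophoresis; bidirectional fit versus DMSO baseline.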

[13] = biological target: Nuclear receptor subfamily 1 group I member 3 (Homo sapiens) (UniProt Q14994); assay: ATG_CAR_TRANS: Attagene TRANS-FACTORIAL HepG2 Assay for human Constitutive Androstane Receptor (CAR) (AID 2282969; active = hit-call score of the fitted dose curve at least 0.9, where 1 is the maximum;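 note: activators raise reporter mRNA above DMSO so AC50 marks induction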); settings: HepG2 Attagene TRANS-FACTORIAL CAR reporter
How it was run: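 HepG2 cells transiently transfected with GAL4-UAS reporter units; TRANS format reads activity of exogenous chimeric NR-Gal4 protein. After 24 h dosing, reporter mRNA quantified by RT-PCR, 6-FAM labelling and capillary electrophoresis; gain of signal fitted against DMSO.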

[14] = biological target: X-box-binding protein 1 (Homo sapiens) (UniProt P17861); assay: ATG_Xbp1_CIS: Attagene CIS-FACTORIAL HepG2 Assay for human X-box Binding Protein 1 (XBP1) (AID 2282972); settings: HepG2 XBP1 cis-element reporter, Attagene multiplex; actives raise or lower the signal
How it was run: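 Fluorescence-labelled cDNA fragments from reporter transcripts, separated by capillary electrophoresis, give the signal. Source: HepG2 cells transfected with promoter-driven reporter units, harvested 24 h post-dose. DMSO served as reference for bidirectional curve fitting.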

[15] = ATG_VDRE_CIS: Attagene CIS-FACTORIAL HepG2 Assay for human Vitamin D Receptor Element (VDRE) (AID 2282968); settings: HepG2 VDRE cis-reporter transcription, actives raise or lower the signal
How it was run: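 Cell-based multiplexed reporter format in human liver HepG2 cells, 24 h post-dose. Fluorescence from capillary electrophoresis of reporter cDNA gives the signal, with DMSO as negative control and baseline.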

[16] = ATG_M_19_TRANS: Attagene TRANS-FACTORIAL HepG2 Assay for M19 Transcription Factor (Internal Marker) (AID 2282974; active = hit-call score of the fitted dose curve at least 0.9, where 1 is the maximum); settings: HepG2 Attagene TRANS-FACTORIAL M19 internal marker reporter
How it was run: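 After transfection of HepG2 with GAL4-UAS-driven reporter constructs, cells are dosed for 24 h. Total RNA is reverse-transcribed, reporter sequences PCR-amplified and labelled, then HpaI-digested and sized by capillary electrophoresis.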

[17] = ATG_GAL4_TRANS: Attagene TRANS-FACTORIAL HepG2 Assay for GAL4 (Internal Marker) (AID 2282976; active = hit-call score of the fitted dose curve at least 0.9, where 1 is the maximum); settings: HepG2 Attagene TRANS GAL4 internal marker reporter
How it was run: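 HepG2 cells transiently transfected with multiplexed GAL4-UAS reporter constructs were dosed for 24 h. Reporter mRNA was measured by RT-PCR, 6-FAM primer extension, HpaI digestion and capillary electrophoresis, and gain of signal was fitted relative to DMSO.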

[18] = biological target: Steroid hormone receptor ERR1 (Homo sapiens) (UniProt P11474); assay: ATG_ERRa_TRANS: Attagene TRANS-FACTORIAL HepG2 Assay for human Estrogen-Related Receptor alpha (ERRa) (AID 2282971; active = hit-call score of the fitted dose curve at least 0.9, where 1 is the maximum); settings: HepG2 Attagene TRANS reporter, ERRa transactivation
How it was run: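 HepG2 cells transiently transfected with multiplexed GAL4-UAS reporter units reading chimeric ERRa-Gal4 activity; 24 h compound exposure. Reporter mRNA measured by RT-PCR, 6-FAM labelling, HpaI digest and capillary electrophoresis; gain of signal fitted versus DMSO baseline.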

[19] = biological target: Estrogen-related receptor gamma (Homo sapiens) (UniProt P62508); assay: ATG_ERRg_TRANS: Attagene TRANS-FACTORIAL HepG2 Assay for human Estrogen-Related Receptor gamma (ERRg) (AID 2282977; active = hit-call score of the fitted dose curve at least 0.9, where 1 is the maximum;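 note: hits increase reporter signal over DMSO so potencies reflect activators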); settings: HepG2 Attagene TRANS reporter, ERRg transactivation
How it was run: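 Transient HepG2 transfectants, 24 h compound exposure, GAL4-UAS reporter mRNA by RT-PCR/6-FAM labelling/capillary electrophoresis; positive direction vs DMSO.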

Measured: AC50

Sequence of X-box-binding protein 1 (Homo sapiens) (P17861 whole entry, looked up, the tested form may be a part): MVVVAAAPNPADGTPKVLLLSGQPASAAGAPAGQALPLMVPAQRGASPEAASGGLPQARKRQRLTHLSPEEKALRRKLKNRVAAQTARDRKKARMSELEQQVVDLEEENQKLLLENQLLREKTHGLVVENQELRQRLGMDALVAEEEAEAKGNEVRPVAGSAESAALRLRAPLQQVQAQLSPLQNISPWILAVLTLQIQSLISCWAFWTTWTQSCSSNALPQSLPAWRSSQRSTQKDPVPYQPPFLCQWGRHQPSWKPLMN
Sequence of Nuclear receptor subfamily 1 group I member 3 (Homo sapiens) (Q14994 whole entry, looked up, the tested form may be a part): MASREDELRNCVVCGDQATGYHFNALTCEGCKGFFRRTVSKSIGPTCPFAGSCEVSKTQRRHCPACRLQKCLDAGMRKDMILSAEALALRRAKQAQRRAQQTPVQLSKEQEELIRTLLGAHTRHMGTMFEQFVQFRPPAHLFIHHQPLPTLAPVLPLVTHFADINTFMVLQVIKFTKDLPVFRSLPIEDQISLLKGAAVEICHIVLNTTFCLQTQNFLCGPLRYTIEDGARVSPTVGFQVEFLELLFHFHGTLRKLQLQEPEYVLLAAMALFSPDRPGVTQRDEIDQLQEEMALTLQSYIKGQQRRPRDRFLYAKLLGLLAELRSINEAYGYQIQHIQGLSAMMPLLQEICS
Sequence of Transcription factor Sp1 (Homo sapiens) (P08047 whole entry, looked up): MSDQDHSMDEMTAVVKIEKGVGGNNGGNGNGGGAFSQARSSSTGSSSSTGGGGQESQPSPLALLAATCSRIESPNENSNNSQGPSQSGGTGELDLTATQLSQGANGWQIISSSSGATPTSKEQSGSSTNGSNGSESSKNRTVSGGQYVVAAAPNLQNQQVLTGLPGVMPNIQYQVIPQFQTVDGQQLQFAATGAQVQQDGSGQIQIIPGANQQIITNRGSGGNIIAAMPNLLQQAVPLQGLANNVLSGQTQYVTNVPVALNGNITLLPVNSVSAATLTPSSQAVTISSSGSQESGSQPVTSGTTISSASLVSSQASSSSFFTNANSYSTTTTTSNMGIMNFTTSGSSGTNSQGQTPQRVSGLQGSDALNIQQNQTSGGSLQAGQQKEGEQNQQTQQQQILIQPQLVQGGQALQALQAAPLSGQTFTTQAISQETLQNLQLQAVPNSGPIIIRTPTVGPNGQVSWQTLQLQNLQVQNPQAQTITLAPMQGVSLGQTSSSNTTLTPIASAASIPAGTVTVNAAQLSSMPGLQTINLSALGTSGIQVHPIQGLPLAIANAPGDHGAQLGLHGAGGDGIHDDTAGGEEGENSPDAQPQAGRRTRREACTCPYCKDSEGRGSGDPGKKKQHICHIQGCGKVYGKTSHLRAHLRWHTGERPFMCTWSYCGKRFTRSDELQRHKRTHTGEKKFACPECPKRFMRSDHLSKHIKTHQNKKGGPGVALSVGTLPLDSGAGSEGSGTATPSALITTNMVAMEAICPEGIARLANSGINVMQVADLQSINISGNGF
Sequence of Signal transducer and activator of transcription 3 (Homo sapiens) (P40763 whole entry, looked up): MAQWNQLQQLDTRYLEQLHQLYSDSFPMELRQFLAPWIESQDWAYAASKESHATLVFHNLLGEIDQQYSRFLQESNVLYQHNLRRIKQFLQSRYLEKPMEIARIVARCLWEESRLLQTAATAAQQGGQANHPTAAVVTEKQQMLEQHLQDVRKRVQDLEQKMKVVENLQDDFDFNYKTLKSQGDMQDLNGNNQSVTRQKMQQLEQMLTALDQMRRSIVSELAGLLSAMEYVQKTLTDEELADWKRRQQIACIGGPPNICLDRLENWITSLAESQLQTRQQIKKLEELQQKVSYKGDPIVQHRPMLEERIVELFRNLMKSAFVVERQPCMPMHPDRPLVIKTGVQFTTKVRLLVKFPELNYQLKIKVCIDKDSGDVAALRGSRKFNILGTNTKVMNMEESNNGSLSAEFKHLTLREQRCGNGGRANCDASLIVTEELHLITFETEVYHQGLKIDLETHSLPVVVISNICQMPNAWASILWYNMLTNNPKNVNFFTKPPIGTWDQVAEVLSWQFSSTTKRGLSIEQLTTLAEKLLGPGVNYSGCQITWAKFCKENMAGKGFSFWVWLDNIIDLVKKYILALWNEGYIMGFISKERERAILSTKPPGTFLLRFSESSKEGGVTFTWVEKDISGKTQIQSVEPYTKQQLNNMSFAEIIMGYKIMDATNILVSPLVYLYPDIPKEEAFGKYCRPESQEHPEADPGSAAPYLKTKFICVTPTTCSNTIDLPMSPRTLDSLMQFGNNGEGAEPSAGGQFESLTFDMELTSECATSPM
Sequence of Paired box protein Pax-6 (Homo sapiens) (P26367 whole entry, looked up): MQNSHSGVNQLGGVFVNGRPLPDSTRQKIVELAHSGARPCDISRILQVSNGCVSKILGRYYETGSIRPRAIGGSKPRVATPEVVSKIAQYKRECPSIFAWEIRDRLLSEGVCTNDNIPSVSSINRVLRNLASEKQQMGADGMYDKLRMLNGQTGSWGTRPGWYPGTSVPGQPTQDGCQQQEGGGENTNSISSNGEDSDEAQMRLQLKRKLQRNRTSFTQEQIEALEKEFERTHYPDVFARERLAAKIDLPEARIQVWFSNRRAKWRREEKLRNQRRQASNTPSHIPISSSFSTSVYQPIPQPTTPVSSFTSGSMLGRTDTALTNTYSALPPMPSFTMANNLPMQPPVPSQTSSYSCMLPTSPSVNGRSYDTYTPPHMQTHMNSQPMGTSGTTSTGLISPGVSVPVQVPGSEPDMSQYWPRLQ
Sequence of Estrogen-related receptor gamma (Homo sapiens) (P62508 whole entry, looked up, the tested form may be a part): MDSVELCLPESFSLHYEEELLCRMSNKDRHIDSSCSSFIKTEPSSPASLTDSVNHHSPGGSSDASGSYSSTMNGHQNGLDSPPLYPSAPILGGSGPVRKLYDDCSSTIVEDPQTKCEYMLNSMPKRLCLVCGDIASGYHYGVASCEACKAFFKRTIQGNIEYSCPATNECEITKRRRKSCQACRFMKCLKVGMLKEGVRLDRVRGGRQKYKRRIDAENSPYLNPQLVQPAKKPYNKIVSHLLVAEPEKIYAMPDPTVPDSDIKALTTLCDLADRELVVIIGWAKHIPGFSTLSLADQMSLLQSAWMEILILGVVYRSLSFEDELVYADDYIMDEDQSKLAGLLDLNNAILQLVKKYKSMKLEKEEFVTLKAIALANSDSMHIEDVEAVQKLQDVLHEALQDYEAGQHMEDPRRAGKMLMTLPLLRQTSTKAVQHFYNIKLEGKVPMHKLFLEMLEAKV
Sequence of Steroid hormone receptor ERR1 (Homo sapiens) (P11474 whole entry, looked up, the tested form may be a part): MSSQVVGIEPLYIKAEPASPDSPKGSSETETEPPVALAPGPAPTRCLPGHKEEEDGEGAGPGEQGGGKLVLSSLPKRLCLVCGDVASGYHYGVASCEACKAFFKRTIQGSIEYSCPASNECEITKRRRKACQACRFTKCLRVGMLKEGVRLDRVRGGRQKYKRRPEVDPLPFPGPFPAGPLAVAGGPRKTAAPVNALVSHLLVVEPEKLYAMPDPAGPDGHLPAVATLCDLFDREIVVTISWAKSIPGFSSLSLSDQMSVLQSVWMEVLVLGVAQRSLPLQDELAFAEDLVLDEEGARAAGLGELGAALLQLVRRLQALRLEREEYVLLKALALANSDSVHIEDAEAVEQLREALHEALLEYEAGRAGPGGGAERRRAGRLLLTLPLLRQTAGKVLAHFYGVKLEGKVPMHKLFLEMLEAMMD

CC(CN=Cc1ccccc1O)N=Cc1ccccc1O (centres undefined)
active: [11] 25.9 µM
inactive: [1] | [2] | [3] | [4] | [5] | [6] | [7] | [8] | [9] | [10] | [12] | [13] | [14]

CC1=C(Br)C(=O)C(Br)=C/C1=C(/c1ccccc1S(=O)(=O)O)c1cc(Br)c(O)c(Br)c1C
inactive: [1] | [3] | [4] | [5] | [6] | [7] | [8] | [9] | [10] | [12] | [16] | [17]
active: [2] 26.2 µM | [15] 40.8 µM

COc1cc(C(C)C)ccc1C
inactive: [1] | [2] | [3] | [4] | [5] | [6] | [7] | [8] | [9] | [11] | [12] | [15] | [14]

CCC(=O)O[C@@H]1C[C@H]2CC[C@]1(C)C2(C)C
inactive: [1] | [2] | [3] | [4] | [5] | [6] | [7] | [8] | [9] | [10] | [12] | [15] | [13] | [14] | [16] | [17]

C=Cc1ccncc1
active: [1] 33.1 µM | [2] 33.1 µM | [3] 13.5 µM | [4] 10.2 µM | [5] 21.8 µM | [6] 27.1 µM | [7] 17.1 µM | [10] 57 µM | [15] 20.2 µM | [14] 26.1 µM
inactive: [8] | [9] | [11] | [13] | [18] | [16] | [19]
